Compounds with a hit are over-represented: about 2.4% of the library has one in this group of screens.
TRHR ag: TRH receptor (human) agonism. P34981. 0.18% of 360,000 active. TRHR cells, calcium flux fluo-8, FDSS agonist mode. activation, % at 2 µM; in the data active = activation above about 30%; also: 0% is about no effect
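In this calcium-flux screen, cells bearing human TRHR are dye-loaded with fluo-8, baselined for 10 cycles, then exposed to library compounds; positive kinetic calcium responses during the agonist phase mark hits, with TRH as control.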
PTHR1 agonist: activates the human parathyroid hormone receptor PTHR1. AID 743266. 0.075% of 410,000 active. Potency, µM (top dose mostly 115 µM), inactives show at the top dose activation, usual class: activators. HEK293 GP2 PTHR1 cells, GloSensor cAMP luminescence, 1 h; also: potency is read from the fitted curve at half-maximal effect; nearly all actives have a fitted effect of over 55% in size
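HEK-293-derived GP2 cells expressing PTHR1 and a GloSensor cAMP reporter, 3,000/well, plated overnight, given luciferin plus IBMX (each 0.5 mM as added) for 1 h at 37 °C, then compound for 1 h at 37 °C. Luminescence was read after 15 min at room temperature.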
GLP-1R inv ag: acts as inverse agonist at human GLP-1 receptor | P43220 | HEK293 GLP-1R CRE-luciferase, luminescence, 24 h; GLP-1R form is constitutively active | Potency, µM (doses to about 38.3 µM), for the others: top-dose activity change, negative = inhibition, actives largely listed as inhibitors | 1.6% of 410,000 active; also: potency is read from the fitted curve at half-maximal effect; % is scaled to controls: 0 for no effect and ±100 for the full control effect; nearly all actives have a fitted effect of over 55% in size
Target sequence (P43220 whole entry, looked up): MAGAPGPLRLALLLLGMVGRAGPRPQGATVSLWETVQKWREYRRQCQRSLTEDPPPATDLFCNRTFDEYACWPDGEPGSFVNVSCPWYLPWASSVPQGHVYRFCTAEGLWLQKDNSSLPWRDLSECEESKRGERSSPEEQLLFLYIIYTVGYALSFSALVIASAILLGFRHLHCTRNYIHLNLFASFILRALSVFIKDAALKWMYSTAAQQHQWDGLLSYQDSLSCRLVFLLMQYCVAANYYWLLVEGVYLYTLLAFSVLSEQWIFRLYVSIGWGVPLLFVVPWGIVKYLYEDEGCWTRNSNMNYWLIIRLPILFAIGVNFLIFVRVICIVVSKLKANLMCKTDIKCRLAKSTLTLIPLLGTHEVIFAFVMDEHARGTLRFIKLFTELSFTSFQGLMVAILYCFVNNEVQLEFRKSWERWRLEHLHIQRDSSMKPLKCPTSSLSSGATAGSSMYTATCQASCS
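Inverse agonism was detected as reduced cAMP-driven luciferase luminescence after 24 h compound treatment. The cells were HEK293 clones expressing constitutively active human GLP-1R with the reporter. Reporter-only and GPR119 cell lines served as counterscreen controls.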
GLP1R ag: agonists of human GLP-1 receptor; HEK293 GLP-1R CRE-luciferase, luminescence, 4-6 h; cells express a hypersensitive GLP-1R form; Potency, µM (titrated, usually from 45.6 µM), for inactives: at the highest dose activation, actives largely listed as activators; 0.007% of 380,000 active; AID 624172; also: potency is read from the fitted curve at half-maximal effect; % of control where 0% means no effect
TRHR PAM: TRH receptor (human) allosteric enhancement; P34981; TRHR cells, fluo-8 calcium fluorescence, EC20 TRH enhancement; 0.66% of 360,000 active; AID 493056; enhancement, % at 2 µM; in the data active = enhancement above about 30%; also: 0% is about no effect
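TRHR-expressing cells loaded with fluo-8 calcium dye were read kinetically (ex 480/em 530) during compound addition, then stimulated with an EC20 of TRH (10 nM final). Enhancement of the Gq-mediated intracellular calcium response was scored.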
HEK293 tox: cytotoxic in the GLP-1 receptor inverse agonist counter-screen; Potency, µM (titrated, usually from 38.3 µM), inactives show top-dose activity change, negative = inhibition, usual class: inhibitors; AID 624418; HEK293 cAMP-luciferase reporter cells, luminescence, 24 h; 0.13% of 410,000 active;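 also: loss of luciferase light is scored as toxicity; potency is read from the fitted curve at half-maximal effect; % is scaled to controls: 0 for no effect and ±100 for the full control effect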
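Luminescence readout: signal drop marks cytotoxicity. Plated cells grew 12 h at 37 °C, 5% CO2, received 23 nL compound for 24 h, then got luciferase reagent, read after 12 min at RT.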
* marks the source's active call; other numbers are inactive results; i = inactive; ? = inconclusive; nt = not tested or not shown; [ ] = dose if it differs, or a comment. Unless noted, calls follow the shape of the dose curve; as a rule, active = well fitted curve in the direction sought with a large enough effect; inconclusive = small, poorly fitted or top-dose-only effect, or another doubt; inactive = no such curve, though single readings can be large; an effect the other way counts as inactive or inconclusive.

SMILES | TRHR ag | PTHR1 agonist | GLP-1R inv ag | GLP1R ag | TRHR PAM | HEK293 tox
CC(C)OC(=O)c1cccnc1SCc1cc(=O)n2ccccc2n1 | 0 | i | -5% | 1% | 3 | -7%
O=C(c1cccc(NS(=O)(=O)c2ccc(F)c(F)c2)c1)N1CCN(C(c2ccccc2)c2ccccc2)CC1 | 1 | -32% | 4µM* | -7% | 6 | 8%
O=C(CCN1C(=O)/C(=C\c2ccccc2)SC1=S)N1CCOCC1 | 1 | i | 6% | 0% | 17 | ?
Cc1ccc(NS(=O)(=O)c2cc(NC(=O)c3ccc4c(c3)NC(=O)CS4)ccc2Cl)c(C)c1 | 0 | -90% | 2.5µM* | -3% | -3 | ?
CCN(CC)CCCC(C)Nc1nccc2c(Cl)cccc12 (stereo not given) | nt | -7% | 4.5µM* | -5% | nt | ?
O=C1NC[C@H](c2ccccc2)OC(=O)[C@@H](Cc2ccc(F)cc2)C/C=C\C[C@H]1CC(=O)N(CCO)Cc1ccccc1 | nt | -41% | -4% | -11% | nt | 3%
COc1cc(/C=C2/SC(=S)N(Cc3ccccc3)C2=O)cc(Cl)c1O | 159* | -40% | -20% | -1% | 92* | 13%
O=C(CC1N=C2c3ccccc3N=C(SCc3ccc(F)cc3)N2C1=O)NC1CCCCC1 (stereo not given) | -1 | -70% | 1% | nt | -4 | -3%
Cc1cc(C)c2nc(N3CCC(C(=O)N4CCN(C(=O)c5ccco5)CC4)CC3)sc2c1 | 0 | -33% | 7.9µM* | 2% | 4 | -2%
Cc1ccccc1OC(C)C(=O)NCc1cccnc1 (stereo not given) | 0 | -24% | 2% | -2% | 4 | 5%
Cc1ccc(CNC(=O)CNC(=S)N(Cc2ccccc2)Cc2ccccc2F)cc1 | 1 | -22% | 10µM* | 10% | 4 | 17%
COc1cccc(N(C(=O)c2nc3nccc(C)n3n2)c2nc3ccccc3s2)c1 | 0 | -42% | ? | 25% | 11 | -30%
COC(=O)c1cc(NC(=O)c2cccc(Cl)c2)c(=O)oc1/C=C/Nc1cc(C)cc(C)c1 | 38* | nt | nt | nt | -3 | nt
CCCCCCC1C(C#N)=C(N)OC2=C1C(=O)CC(C)(C)C2 (stereo not given) | -1 | i | 0% | 12% | -2 | 7%
O=C1c2ccccc2C(Nc2cccnc2)N1Cc1ccccc1Cl (stereo not given) | -1 | -9% | 5% | -3% | 33* | 1%
O=C(NCc1ccccc1)C(=O)Nc1c2c(nn1-c1ccc(F)cc1)CSC2 | 0 | i | -2% | nt | -2 | -9%
COc1ccc(C(=O)O)cc1NC(=S)NC(=O)/C=C/c1ccc(C(C)C)cc1 | -1 | i | 22% | 8% | 32* | -7%
CCN(CC#CCC(O)(c1ccccc1)c1ccccc1)C(C)C | 0 | 2% | ? | 2% | -9 | 3%
Cc1sc2nc(C3CC3)nc(NCCNS(=O)(=O)c3ccccc3)c2c1C | 1 | i | -27% | 18% | 5 | -27%
COc1ccccc1NC(=S)NC1CCCCCCCCCCC1 | 0 | i | ? | -5% | -2 | 0.5µM*
CC(=O)Nc1cc(-c2cccc(NS(C)(=O)=O)c2)cn2c(-c3cccc(C(C)=O)c3)cnc12 | nt | 12% | -27% | 10% | nt | -12%
CCOc1cccc(-c2cc(C(=O)N3N=C(C)CC3(O)C(F)F)c3ccccc3n2)c1 (stereo not given) | 1 | i | 11µM* | 11% | 2 | 6%
OCCNc1nc(Nc2ccccc2)nc2ccccc12 | 0 | i | 7.1µM* | 1% | -12 | 8%
CC(C)C(=O)NC(=S)Nc1ccc(S(=O)(=O)NC2CCCCC2)cc1 | 1 | -23% | 10µM* | 4% | -2 | 1%
CCOC(=O)c1[nH]c2c(c1Cc1ccccc1)C(=O)CC(c1ccc(C(C)(C)C)cc1)C2 (stereo not given) | 2 | i | 11µM* | nt | 16 | 0%
SMILES | TRHR ag | PTHR1 agonist | GLP-1R inv ag | GLP1R ag | TRHR PAM | HEK293 tox
CCCCN1C(=O)/C(=C/C=C2\SCCN2C)SC1=S | 20 | -26% | -4%[7.66 µM] | 5% | -1 | 6%[7.66 µM]
COc1ccc(C(=O)N/N=C2/SCC(=O)N2Cc2ccc3c(c2)OCO3)cc1OC | nt | -8%[57.5 µM] | 32% | 22% | nt | 1%
Cc1ccc(C(=O)N(CCc2ccccc2)Cc2ccccc2)cc1S(=O)(=O)N1CCOCC1 | nt | -24% | 10µM* | 5% | nt | -10%
O=S(=O)(c1ccccc1Cl)N1CCC(Cc2ccccc2)CC1 | -1 | -19% | 7.9µM* | 6% | 19 | 40%
Cc1cc(C)nc(Nc2n[nH]c(Cc3ccccc3)n2)n1 | 18 | nt | nt | nt | 75* | nt
CCC(=O)c1cn(CC(=O)Nc2cccc(OC)c2)c2ccccc12 | 0 | -16% | -11% | 7% | 14 | -1%
O=C(NCc1ccco1)c1ccc2c(c1)CCO2 | -1 | i | -9% | 6% | 17 | -8%
CCCCN1C(=O)C(=O)NC[C@H]1Cc1cccc2ccccc12 | nt | -10% | 4% | 5% | nt | -8%
CC1CC(C)CN(C(=O)C(C)N2CCN(S(=O)(=O)c3ccc(C(F)(F)F)cc3)CC2)C1 (stereo not given) | nt | -30% | 10µM* | 4% | nt | -5%
CCN(CC(=O)Nc1ccccc1OC)C(=O)c1ccc2[nH]c3c(c2c1)CC(C)CC3 (stereo not given) | 0 | -34% | ? | -3% | 4 | 2%
O=C(Nc1ccc2c(c1)N(S(=O)(=O)c1cccs1)CCC2)c1c(F)cccc1Cl | 1 | -33% | 7.9µM* | -7% | -3 | -3%
COc1cccc(NC(=O)COC(=O)c2c3c(nc4ccccc24)CCC(C)C3)c1 (stereo not given) | 0 | ? | 5µM* | -20% | -4 | ?
N#Cc1ccc(OCC(O)CN2CCN(C(c3ccccc3)c3ccccc3)CC2)cc1 (stereo not given) | 0 | i | 7.1µM* | 13% | 4 | -19%
Cc1cccc(OCc2nnc(SCCC(=O)O)n2-c2ccccc2)c1 | 0 | i | 9% | -5% | 3 | 2%
CCCCN1CCNC[C@@H]1c1ccccc1 | 0 | -8% | 18% | 3% | -3 | 29%
CCOC(=O)c1ccc2c(c1)N(C(CC)C(=O)Nc1ccccc1OC)C(=O)c1ccccc1S2 (stereo not given) | 1 | -5% | ? | 13% | 5 | -2%
COc1ccc(C(=O)Nc2ccc3c(c2)nc(CCNC(C)=O)n3C)cc1 | 1 | 4%[57.5 µM] | -8% | 9% | 31* | -2%
COc1ccc(Cn2c(=N)c(C(=O)NC3CCCCC3)cc3c(=O)n4ccccc4nc32)cc1 | 0 | i | 74% | 4% | -3 | -14%
Cc1nnc(NC(=O)C2CC(=O)N(c3ccc4c(c3)OCCO4)C2)s1 (stereo not given) | 0 | -11% | 4% | -1% | 35* | 1%
